Among all 65,000 compounds or so, about 2,100 (3.2%) showed an effect of 50% or more. The median lay at about -52%. This excerpt belongs to a sample that is enriched for strong results.

The subject of the assay is Plasmodium falciparum. The assay is described as follows: Screen against P. falciparum Asexual Blood Stage (ABS), at 5uM. It is filed as functional, Dd2. Conditions: tested at 5 uM.
Regarding `Cc1ccc(S(=O)(=O)N2CCC(S(C)(=O)=O)CC2)cc1C`, the INHIBITION stood at -1.8%.
The value for `Cc1nc(CN2CCCC(CCc3ccc(F)cc3F)C2)c[nH]1` (configuration not stated) was 57.6%; that for `COCC(NC(=O)c1cn(-c2cccc(Cl)c2F)nn1)C1CC1` (configuration not stated) was -24.2%; that for `c1ccc(CN2CCC(NCCc3ccc4c(c3)CCO4)CC2)nc1` was 36%.
For `COc1ccc(CC2CN(C3CCSCC3)CCO2)cc1` (configuration not stated), the INHIBITION is on record as -96.7%.
In the case of `COc1cc(C(=O)NS(=O)(=O)c2cncc(Br)c2)ccc1C`, the INHIBITION is given as -28.1%.
The value for `O=C1N(Cc2cccc(F)c2F)CCCC1(O)CNC1CCCC1` (configuration not stated) was 60.2%; that for `CC(=O)c1c(C)nn(CC(=O)N2CCCC2c2ccc(C(N)=O)s2)c1C` (configuration not stated) was -149%.
For `Cc1nc2ccccc2nc1CN1CCCCC1Cn1cccn1` (configuration not stated), the INHIBITION is given as -78.3%.
The value for `Cc1nc(C(C)C)sc1C(=O)NCCn1nc2ccccn2c1=O` was 59.1%; that for `O=C(NCCO)C1(Cc2ccccc2-c2cccnc2)CCOCC1` was -31.7%; that for `CC(=O)NCC(=O)N1CCC(C2CCN(Cc3ccc(Cl)cc3)C2)CC1` (configuration not stated) was 5.47%.
As to `Cc1cc(C)c(CNC(=O)c2ccc3c(c2)CCC3)c(=O)[nH]1`, the INHIBITION is on record as -48.6%.
As for `COc1c(C)cnc(CN2CCC(N(C)C(=O)C(C)OC)CC2)c1C` (configuration not stated), the INHIBITION is listed as -7.99%.
For `CCS(=O)(=O)N1Cc2ncn(C)c2C(COCC2CCOCC2)C1` (configuration not stated), the INHIBITION was -46.6%.
Take `Cc1cccc(N2CCC3(CCN(Cc4ccccn4)CC3)CC2)n1`: the INHIBITION amounted to 63.8%.
The value for `O=C(Cn1cccn1)Nc1ccc(N2CCOCC2)cc1` was -6.33%; that for `Cc1cnn(CC2CCN(CC(O)CN3CCC(C)CC3)CC2)c1` (configuration not stated) was 63.8%.
On to `Cc1n[nH]c(C)c1C1COCCN1C(=O)c1cccc(F)c1F` (configuration not stated), for which the INHIBITION is recorded as 49.6%.
`CN1CCO[C@@H]2CN(S(=O)(=O)c3ccc(F)cc3)CC[C@@H]2C1`: the INHIBITION is reported as 62.7%.
The value for `O=C(Nc1ccccn1)NC1CCN(c2ccccc2OC(F)F)C1` (configuration not stated) was 8.94%; that for `c1ccc(C2CCCN(c3ncnc4c3CCNC4)CC2)cc1` (configuration not stated) was 61.2%; that for `Cc1ccc(C(=O)N2CCN(Cc3cccs3)CC2)n1C` was -20.2%.
For the compound `O=C1CCC2(CCN(Cc3ccc(F)cc3Cl)CC2)CN1CCO`, the INHIBITION worked out at -54%.
`Cc1ccc2c(ccn2CCC(=O)NC[C@@H]2CCCN3CCCC[C@H]23)c1`: the INHIBITION was determined as 52%.
Take `O=C(c1cccnc1SCc1ccccc1)N1CCOCC1`: the INHIBITION was -36.4%.
With `Cc1cnc(N2CCc3c(c(COc4cncnc4)nn3C)C2)nc1`, the INHIBITION is -95%.
Then `O=S(=O)(NC1CCC12CCN(CC1CCOCC1)CC2)c1ccccc1` (configuration not stated), with -62.3%.
On to `Fc1cccc(N2C[C@H]3CCN(c4cccnc4)C[C@H]3C2)c1`, for which the INHIBITION is reported as 13.9%.
Then `CS(=O)(=O)NCCCN1CCCCC1c1cc2ccccc2[nH]1` (configuration not stated), with 58.9%; and `COc1cc(OC)nc(N2CCCC(c3nccn3CCN(C)C)C2)n1` (configuration not stated), with -23.1%.
As for `CSc1nccc(N2CCC(NCc3nc(C)cc(C)n3)CC2)n1`, the INHIBITION is reported as -119%.

The values above are taken from ChEMBL document CHEMBL4513216, “Probing the Open Global Health Chemical Diversity Library for Multistage-Active Starting Points for Next-Generation Antimalarials” (ACS Infect Dis, 2020).
